The record followed here is PubChem BioAssay.

In one test the target is Albumin (Bos taurus) (UniProt P02769). The experiment in a line: bovine serum albumin binders on microarray, profiling panel, artefact control for SMM control protein annotation, biochemical, small-molecule microarray, Alexa647 label, 635/667 nm fluorescence (AID 1118).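 Further: score merges 667 nm emission intensity and signal-to-noise per printed compound spot.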 To be noted: BSA-A647 binding, fluorescence 635 nm, higher = more signal.
Test [1] in a line: small-molecule microarray binders of probe aXIP, primary screen, biochemical, NeuroSMM set, 635/667 nm fluorescence (AID 1119).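 Further: probe is the protein aXip251-270 applied at 1 µg/mL to compound-printed slides; binding of probe to printed compounds measured as 667 nm fluorescence plus signal to noise.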 As to conditions: higher = more signal, called active from +8 up or from −8 down.
A short description of test [2]: small-molecule binders of probe aNOTCH3, primary screen, biochemical, small-molecule microarray, 635/667 nm fluorescence (AID 1120).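 Further: probe is a biotin-tagged antibody raised against NOTCH3 rather than NOTCH3 protein; score merges spot fluorescence near 667 nm with spot signal to noise.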 As to conditions: higher = more signal.
Test [3] can be described thus: small-molecule binders of probe aNOTCH2, primary screen, biochemical, small-molecule microarray, 635/667 nm fluorescence (AID 1121).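 Further: score merges feature fluorescence read at 667 nm with its signal to noise.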 To be noted: higher = more signal.
Test [4] addresses Carbonic anhydrase 2 (Homo sapiens) (UniProt P00918). Kind of test: CAII small-molecule binders, profiling panel, biochemical, small-molecule microarray, Alexa647-labelled CAII (AID 1122). To be noted: CAII-A647 binding fluorescence, higher = more signal.
The nature of test [5]: COS7 lysate on small-molecule microarray, probe aHis, 635 nm (AID 1123).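 Further: z-score combines 667nm fluorescence intensity with signal-to-noise per printed compound spot.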 As to conditions: COS7 cell lysate, fluorescence, higher = more signal.
A short description of test [6]: compound binding in COS7 lysate, probe aLAP1, primary screen, cell lysate, small-molecule microarray (AID 1124).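 Further: lysate comes from COS7 cells expressing LAP1 and is applied at 0.3 µg/mL; score merges spot fluorescence near 667 nm with signal-to-noise over triplicate slides.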 To be noted: probe aLAP1, fluorescence, higher = more signal.
In the next test the test system is Sam68 (KHDRBS1). The experiment in a line: Sam68 small-molecule binders, primary screen, biochemical, small-molecule microarray, 635 nm fluorescence (AID 1125).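 Further: score merges 667 nm channel intensity with signal to noise over triplicate slides.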 To be noted: small-molecule microarray binding, higher = more signal.
The test system of test [7] is Chordin-like protein 2 (CHRDL2). Kind of test: CHRDL2 small-molecule binders, primary screen, biochemical, small-molecule microarray, 635 nm fluorescence (AID 1126).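 Further: printed compound slides probed with Chrdl2 protein at 4 µg/mL for 1 h at 4 C; score merges 667 nm emission intensity with signal to noise over three replicate slides.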 As to conditions: small-molecule microarray binding, fluorescence 635 nm; higher = more signal.
Test [8] has as its target Concanavalin-A (Canavalia ensiformis) (UniProt P02866). Kind of test: ConA small-molecule binders, primary screen, artefact control for SMM control protein annotation, biochemical, small-molecule microarray, Alexa647 label, 635 nm (AID 1127).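 Further: z combines 667 nm emission intensity with signal-to-noise across three replicate slides.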 To be noted: ConA-A647 binding fluorescence, higher = more signal.
A short description of test [9]: anti-His antibody binders, primary screen, artefact control for SMM control protein annotation, biochemical, small-molecule microarray, 635 nm fluorescence (AID 1128).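 Further: score merges feature fluorescence with signal-to-noise for each printed compound spot.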 As to conditions: anti-His Alexa647 antibody binding, higher = more signal.
Test [10] has as its system Human papillomavirus type 1a E7 protein (residues 1-88). Kind of test: HPV1a E7 small-molecule binders, primary screen, biochemical, small-molecule microarray, residues 1-88, 635 nm (AID 1129). To be noted: small-molecule microarray binding, fluorescence 635 nm; higher = more signal.
In test [11] the target is Focal adhesion kinase 1 (Homo sapiens) (UniProt Q05397). The experiment in a line: small-molecule microarray binders of FAK, primary screen, biochemical, 635/667 nm fluorescence, BSA, DTT (AID 1130).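 Further: composite of spot emission at 667 nm and signal to noise over triplicate slides.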 To be noted: PTK2 binding, 635 nm fluorescence, higher = more signal.
For test [12], the system named is Fibrinogen (Alexa647-labelled). The experiment in a line: fibrinogen binders on compound microarrays, profiling panel, artefact control for SMM control-protein annotation, biochemical, small-molecule microarray, 635/667 nm fluorescence (AID 1131).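 Further: z-score merges 667 nm fluorescence with per-spot signal-to-noise over triplicate slides.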 As to conditions: fibrinogen-A647 binding fluorescence, higher = more signal.
The target in test [13] is Follistatin (Homo sapiens) (UniProt P19883). The experiment in a line: follistatin binders on small-molecule microarrays, primary screen, biochemical, small-molecule microarray, 635/667 nm fluorescence (AID 1132). As to conditions: FST binding, 635 nm fluorescence, higher = more signal.
The target of test [14] is Fibroblast growth factor 2 (Homo sapiens) (UniProt P09038). The experiment in a line: FGF2 binders on small-molecule microarrays, primary screen, biochemical, small-molecule microarray, 635/667 nm fluorescence (AID 1133). As to conditions: small-molecule microarray binding, FGF2, fluorescence 635/667; higher = more signal.
Test [15] is described as follows: mitochondrial membrane potential change in A549 cells, profiling panel, cell-based, JC-1 fluorescence, basal, 24 h, 100 nL (AID 1138).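 Further: A549 lung adenocarcinoma cells under basal conditions with no added stimulus; test concentration not given here.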 As to conditions: higher = more signal.
The test system of another test is Lefty1. Kind of test: Lefty1 binders on small-molecule microarrays, primary screen, biochemical, small-molecule microarray, 635/667 nm fluorescence (AID 1139). To be noted: small-molecule microarray binding, fluorescence 635/667; higher = more signal.
In test [16] the test system is wheat germ agglutinin (Triticum aestivum), Alexa647-labelled. The experiment in a line: wheat germ agglutinin binders on compound microarrays, profiling panel, artefact control for SMM control-protein annotation, biochemical, small-molecule microarray, 635/667 nm fluorescence (AID 1140).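 Further: score merges 667 nm feature emission with signal to noise over triplicate slides.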 As to conditions: WGA-A647 binding, 635 nm fluorescence, higher = more signal.
For test [17], the target named is Luciferin 4-monooxygenase (Photinus pyralis) (UniProt P08659). The experiment in a line: firefly luciferase enzyme inhibitors, primary screen, biochemical, luminescence, purified enzyme, 2006 set (AID 1141).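 Further: cell-free assay with purified firefly luciferase at 100 ng per well in PBS; test concentration not given here.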 To be noted: SteadyGlo luminescence, 30 min, higher = more signal, called active from +8 up or from −8 down.

The source made the active and inactive calls.

Chain of Focal adhesion kinase 1 (Homo sapiens) (Q05397 whole entry, looked up): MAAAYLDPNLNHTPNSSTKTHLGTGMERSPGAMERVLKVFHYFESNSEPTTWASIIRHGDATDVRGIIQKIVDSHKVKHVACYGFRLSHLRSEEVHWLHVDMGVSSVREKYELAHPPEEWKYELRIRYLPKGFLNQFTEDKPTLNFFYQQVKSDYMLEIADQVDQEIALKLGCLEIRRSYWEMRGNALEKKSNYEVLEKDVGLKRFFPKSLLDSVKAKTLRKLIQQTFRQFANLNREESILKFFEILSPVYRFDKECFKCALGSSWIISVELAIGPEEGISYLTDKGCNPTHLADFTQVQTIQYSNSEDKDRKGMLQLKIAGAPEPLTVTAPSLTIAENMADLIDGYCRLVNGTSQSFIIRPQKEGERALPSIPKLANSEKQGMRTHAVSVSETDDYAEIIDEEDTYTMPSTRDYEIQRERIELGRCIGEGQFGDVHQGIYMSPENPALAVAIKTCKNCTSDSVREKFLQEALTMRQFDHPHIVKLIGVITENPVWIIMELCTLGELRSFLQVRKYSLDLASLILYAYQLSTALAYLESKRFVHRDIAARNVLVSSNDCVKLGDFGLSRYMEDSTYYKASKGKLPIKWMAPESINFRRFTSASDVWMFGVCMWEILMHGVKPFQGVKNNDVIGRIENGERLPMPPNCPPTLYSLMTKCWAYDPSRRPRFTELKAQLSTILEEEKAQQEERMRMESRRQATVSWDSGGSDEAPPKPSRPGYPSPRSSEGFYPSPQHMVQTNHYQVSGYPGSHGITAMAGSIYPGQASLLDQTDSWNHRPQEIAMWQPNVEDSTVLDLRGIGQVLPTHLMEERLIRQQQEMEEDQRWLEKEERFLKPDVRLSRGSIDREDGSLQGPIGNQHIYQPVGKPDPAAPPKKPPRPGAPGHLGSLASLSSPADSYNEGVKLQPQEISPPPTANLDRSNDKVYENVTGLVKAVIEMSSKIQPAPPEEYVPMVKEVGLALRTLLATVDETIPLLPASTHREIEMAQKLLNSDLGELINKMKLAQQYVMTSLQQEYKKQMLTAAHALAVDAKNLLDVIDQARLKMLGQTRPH
Chain of Concanavalin-A (Canavalia ensiformis) (P02866 whole entry, looked up): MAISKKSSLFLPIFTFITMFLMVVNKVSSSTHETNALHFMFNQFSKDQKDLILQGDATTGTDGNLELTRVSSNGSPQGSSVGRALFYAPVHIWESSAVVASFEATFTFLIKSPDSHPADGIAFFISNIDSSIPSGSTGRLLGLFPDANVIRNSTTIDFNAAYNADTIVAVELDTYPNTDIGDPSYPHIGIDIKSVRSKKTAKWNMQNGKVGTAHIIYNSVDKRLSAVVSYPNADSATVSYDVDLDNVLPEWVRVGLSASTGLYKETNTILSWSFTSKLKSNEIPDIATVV
Chain of Albumin (Bos taurus) (P02769 whole entry, looked up): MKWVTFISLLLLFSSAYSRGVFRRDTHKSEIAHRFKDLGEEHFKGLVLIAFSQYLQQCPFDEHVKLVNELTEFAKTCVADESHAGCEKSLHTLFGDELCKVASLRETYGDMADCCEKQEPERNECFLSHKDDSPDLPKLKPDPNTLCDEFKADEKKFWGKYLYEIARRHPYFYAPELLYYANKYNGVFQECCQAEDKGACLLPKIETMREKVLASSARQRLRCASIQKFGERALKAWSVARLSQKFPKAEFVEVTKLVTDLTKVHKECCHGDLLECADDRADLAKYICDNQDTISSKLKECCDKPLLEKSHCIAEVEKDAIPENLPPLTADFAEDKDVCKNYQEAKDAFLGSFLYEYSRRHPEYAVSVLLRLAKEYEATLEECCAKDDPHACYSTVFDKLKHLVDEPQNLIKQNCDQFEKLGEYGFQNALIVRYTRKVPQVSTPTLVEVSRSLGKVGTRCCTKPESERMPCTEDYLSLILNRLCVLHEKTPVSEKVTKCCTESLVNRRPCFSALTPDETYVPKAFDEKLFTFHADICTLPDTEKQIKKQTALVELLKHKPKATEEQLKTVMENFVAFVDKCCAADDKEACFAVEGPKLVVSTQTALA
Chain of Luciferin 4-monooxygenase (Photinus pyralis) (P08659 whole entry, looked up): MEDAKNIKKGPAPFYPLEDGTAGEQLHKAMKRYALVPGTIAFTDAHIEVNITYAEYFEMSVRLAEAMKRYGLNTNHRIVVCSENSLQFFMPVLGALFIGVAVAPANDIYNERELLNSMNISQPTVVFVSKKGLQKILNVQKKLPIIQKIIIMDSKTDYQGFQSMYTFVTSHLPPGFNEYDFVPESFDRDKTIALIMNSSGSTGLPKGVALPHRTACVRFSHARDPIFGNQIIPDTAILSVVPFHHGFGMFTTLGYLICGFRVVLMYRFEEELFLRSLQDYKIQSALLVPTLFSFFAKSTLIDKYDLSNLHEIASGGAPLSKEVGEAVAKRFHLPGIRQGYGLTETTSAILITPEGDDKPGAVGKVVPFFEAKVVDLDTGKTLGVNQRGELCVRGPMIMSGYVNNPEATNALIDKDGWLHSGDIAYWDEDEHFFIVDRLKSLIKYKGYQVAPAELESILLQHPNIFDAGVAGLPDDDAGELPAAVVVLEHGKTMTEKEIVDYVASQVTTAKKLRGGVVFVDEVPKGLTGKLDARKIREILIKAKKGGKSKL
Chain of Fibroblast growth factor 2 (Homo sapiens) (P09038 whole entry, looked up): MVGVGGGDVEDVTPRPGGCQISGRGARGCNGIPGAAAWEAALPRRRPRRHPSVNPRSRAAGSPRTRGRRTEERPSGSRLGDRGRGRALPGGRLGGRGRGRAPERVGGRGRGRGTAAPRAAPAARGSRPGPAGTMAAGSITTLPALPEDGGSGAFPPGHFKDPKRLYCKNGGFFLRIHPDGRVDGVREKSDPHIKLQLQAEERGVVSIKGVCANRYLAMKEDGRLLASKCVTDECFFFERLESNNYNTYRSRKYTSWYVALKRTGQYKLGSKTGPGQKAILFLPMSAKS
Chain of Follistatin (Homo sapiens) (P19883 whole entry, looked up): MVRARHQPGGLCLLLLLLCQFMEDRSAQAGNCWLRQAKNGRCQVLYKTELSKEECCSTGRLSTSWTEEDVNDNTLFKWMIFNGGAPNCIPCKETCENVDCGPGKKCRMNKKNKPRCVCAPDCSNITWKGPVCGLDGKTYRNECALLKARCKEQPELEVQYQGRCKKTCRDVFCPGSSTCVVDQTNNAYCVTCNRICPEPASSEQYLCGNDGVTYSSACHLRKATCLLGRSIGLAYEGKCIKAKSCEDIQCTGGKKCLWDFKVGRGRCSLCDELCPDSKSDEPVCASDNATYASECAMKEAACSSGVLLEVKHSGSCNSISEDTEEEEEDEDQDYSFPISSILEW

As to `C=CCN1C(=O)[C@]2(O[C@H](CCn3cc(CCO)nn3)[C@@H]([Si](C)(C)c3ccc(OC)cc3)[C@@H]2C)c2cc(N3CCOC3=O)ccc21`, the composite z-score in the test with Albumin (Bos taurus) is 0.617; in [2] it was -0.161; in test [3], -0.104; in test [4], 0.368; in [5] it was 1.88; in [6] it was 1.21. For the same compound, the composite z-score with Sam68 (KHDRBS1) is 0.448; in test [7], -0.34; in [8], 1.13; in [9], 0.766; in test [10], 1.2; in test [11] it was 0.469. In addition, the composite z-score in test [12] was 0.338; in test [13], -0.293; in [14], -0.0054; with Lefty1 it was 0.0269; in [16], 0.574. In addition, in [1], the composite Z-score is -0.217 (inactive). The results for the z-score in [15] and in test [17] were 0.982 and -1.8 (inactive), respectively.
Consider `CO[C@@H]1COC(=O)CC=C[C@@H](C)[C@@H]2C=C[C@H](O)[C@@H](COC(=O)CCC[C@H]1C)O2`, for which the composite z-score is -0.203 in the test with Albumin (Bos taurus); 0.0319 in [2]; -0.184 in test [3]; -0.455 in [4]; -1.2 in test [5]; 0.0206 in [6]. Also, the composite z-score is 0.0503 in the test on Sam68 (KHDRBS1); 1.3 in [7]; -0.239 in test [8]; 1.59 in [9]; -0.442 in test [10]; -0.382 in [11]. In addition, the composite z-score in [12] is -0.478; in test [13] it was 1.06; in test [14], 1.3; in the test on Lefty1, 1.08; in test [16], -0.0297. Besides, in test [1], the composite Z-score is 0.135 (inactive). In addition, the z-score was -0.992 in test [15] and 0.732 (inactive) in test [17].
As for `NCCCCCNC(=O)[C@@H]1C[C@@H]2C(=O)N3CCC[C@H]3C(=O)N2[C@@H]1c1cccc(OCCO)c1`, the composite z-score in the test with Albumin (Bos taurus) came out at 0.533; in test [2] it was 0.453; in test [3], 0.294; in test [4], 0.659; in test [5] it was 1.68; in test [6] it was 1.09. In addition, the composite z-score in the test on Sam68 (KHDRBS1) was determined as 1.19; in test [7], 1.14; in [8] it was 1; in test [9], 1.83; in [10] it was 0.689; in test [11] it was 1.13. Moreover, the composite z-score was found to be 0.974 in test [12]; 1.34 in test [13]; 0.878 in test [14]; 0.437 in the test on Lefty1; 0.881 in [16]. In addition, the composite Z-score in test [1] was 1.34 (inactive). For the same compound, the z-score is -0.269 in [15] and -0.115 (inactive) in [17].
In the case of `CC1CC/C=C\[C@H]2OC34C=CCN(C(C)C)C(=O)[C@H]3N(CCCO)C(=O)[C@@H]4C2C(=O)O1` (stereo not given in full), the composite z-score with Albumin (Bos taurus) was 0.468; in [2] it was -0.0018; in test [3], -0.0621; in test [4], 0.9; in test [5], 0.702; in test [6], 0.962. Further, the composite z-score in the test with Sam68 (KHDRBS1) is -0.499; in test [7], -0.951; in [8], -1.74; in [9] it was 1.41; in test [10] it was -0.883; in test [11], -0.716. The composite z-score in test [12] is -1.5; in [13] it was -1.07; in test [14] it was -1.24; in the test with Lefty1, -0.837; in [16], -1.09. In test [1], the composite Z-score was -1.03 (inactive). Further, the results for the z-score in test [15] and in [17] were 0.439 and -0.623 (inactive), respectively.
On to `COC(=O)[C@H](C)NC(=O)CCC1CC(OC(=O)NCc2cccc3ccccc23)CC2(CCCC(COC(=O)NCC3CCCCC3)O2)O1` (stereo not given in full), for which the composite z-score in the test with Albumin (Bos taurus) was -0.409; in test [2], 0.175; in [3], -0.0984; in [4] it was 0.612; in test [5], 1.61; in test [6] it was 0.486. The composite z-score in the test on Sam68 (KHDRBS1) is 1.29; in test [7], 0.62; in [8], 1.12; in test [9], 0.876; in test [10] it was 1.22; in test [11], 0.234. The composite z-score is 0.986 in [12]; 0.591 in test [13]; 1.4 in test [14]; 1.09 in the test on Lefty1; 0.487 in test [16]. Further, in [1], the composite Z-score was -0.551 (inactive). For the same compound, the z-score in [15] was -0.25; in [17], 0.925 (inactive).
